Compound activity as filed in PubChem.
An excerpt weighted towards active compounds, which were near 8% of everything screened.
Marburg entry inh: Marburg virus entry inhibition. Marburg virus pseudotyped entry inhibition, cell reporter. Potency, µM (titrated, usually from 37.8 µM), hits mostly inhibitors. AID 540276. actives 1.8% (n = 300,000); calls by dose curve; tested in HEK293 cells
SARS PLpro yeast: blocks SARS-CoV papain-like protease in a yeast assay; S. cerevisiae expressing SARS-CoV PLpro, growth rescue; Potency, µM (highest dose often 32.9 µM), actives largely listed as activators; actives 0.19% (n = 330,000); AID 485353; calls by dose curve; further: nearly all actives have a fitted effect of over 55% in size
HCV inh: blocks hepatitis C virus; Potency, µM (titrated, usually from 41.8 µM), usual class: inhibitors; actives 3.4% (n = 340,000); AID 651820; Huh7.5.1 HCVcc-Cre infection, luciferase reporter, 44 h; active means well fitted inhibition curve with a large enough effect; inconclusive means small, poorly fitted or top-dose-only effect, or another doubt; inactive means no such curve, though single readings can be large or run the other way
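Reporter virus HCVcc-Cre (~0.5 moi) infects cells exposed to compound; seeding density 1,000 cells/well with 4 h settling beforehand. Luminescence, 15 sec read, taken 44 h post-infection following a 15 min RT substrate incubation.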
LASV entry inh: blocks Lassa virus binding to or entry into cells; Lassa virus pseudotype entry inhibition, cell reporter; Potency, µM (doses to about 37.9 µM), hits mostly inhibitors; actives 1.2% (n = 300,000); AID 540256; calls by dose curve; tested in HEK293 cells; further: nearly all actives have a fitted effect of over 50% in size
FMDV inh: antivirals against foot and mouth disease virus; FMDV antiviral cell-based qHTS; Potency, µM (top dose mostly 57.9 µM), most hits filed as inhibitors; actives 1.2% (n = 410,000); AID 1159524; calls by dose curve; tested in HEK293T cells; further: read-out not given here; nearly all actives have a fitted effect of over 45% in size
HCMV inh: human cytomegalovirus inhibition. HFF cells, HCMV-luciferase reporter, 72 h; active compounds read low. activity change, negative = inhibition, % at 57.5 µM. actives 4.5% (n = 410,000); in the data active means activity change below about -60%; inconclusive means no clear call, values can overlap the other calls; inactive means above about -39%
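Cell-based, HFFs, 1000 cells/well, 16 h 37C; cpds in DMSO + HCMV-luc, MOI 1 PFU/cell; 72 h 37C; OneGlo luminescence after 5 min RT; norm. to buffer vs Salinomycin 10uM.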
Large screens that a line does not name were inactive; ! = repeats disagree.

COc1ccc(-c2cc(C(F)(F)F)nc(S(C)(=O)=O)n2)cc1	Marburg entry inh 13µM!, HCV inh inconclusive, LASV entry inh 23µM, FMDV inh 20µM, HCMV inh -105
C/C=C/C=[N+](\[O-])C(C)/C(=N/O)c1ccc(F)cc1 (stereo unspecified)	HCMV inh -75
Cc1coc2c1c(C)cc1oc(=O)cc(C)c12	none (no result: SARS PLpro yeast, HCV inh)
COc1cc(OC)nc(Nc2nc(C(N)Cc3ccc(C(F)(F)F)cc3)cs2)n1 (stereo unspecified)	HCMV inh -85 (no result: Marburg entry inh, SARS PLpro yeast, HCV inh, LASV entry inh)
CSc1ccc(C(=O)C2CCCN(C(=O)c3nn(C)c(=O)c4ccccc34)C2)cc1 (stereo unspecified)	Marburg entry inh inconclusive, HCV inh 13µM, LASV entry inh inconclusive, FMDV inh inconclusive
CC(C)C[C@H]1CN(CCCC[C@H]2CNC(=O)C(=O)N2CCc2ccc(O)cc2)C(=O)C(=O)N1Cc1ccccc1	none (no result: Marburg entry inh, SARS PLpro yeast, HCV inh, LASV entry inh)
Cn1ccc(NC(=O)CCl)n1	Marburg entry inh inconclusive, HCV inh inconclusive, LASV entry inh inconclusive, FMDV inh inconclusive, HCMV inh -99
Cc1oc(-c2ccc(C(=O)NCc3ccc(N(C)C)cc3)cc2)nc1COc1ccccc1	LASV entry inh inconclusive (no result: Marburg entry inh, SARS PLpro yeast, HCV inh)
O=C(O)CSCC(=O)N1N=C2/C(=C/c3ccccc3)CCCC2C1c1ccccc1 (stereo unspecified)	none
COc1cccc(NC(=O)Nc2ccncc2)c1	none
O=C(NC(=S)Nc1ccc(CN2CCOCC2)cc1)c1ccc(-c2ccc(Cl)cc2)o1	FMDV inh inconclusive (no result: Marburg entry inh, LASV entry inh)
COc1cc(O)c(C(C)=O)c(OC)c1	HCMV inh inconclusive (no result: Marburg entry inh, SARS PLpro yeast, LASV entry inh)
COc1ccc(C2CC(c3ccccc3)=NN2C(=O)c2ccc(F)cc2)cc1 (stereo unspecified)	none
CC1CCC2(CC1)NC(=O)N(CC(=O)N1c3ccccc3CC1C)C2=O (stereo unspecified)	HCMV inh -71
CCc1ccc(Sc2cc(C(=O)NCCCN3CCCC(C)C3)c3ccccc3n2)cc1 (stereo unspecified)	LASV entry inh inconclusive, HCMV inh -61 (no result: Marburg entry inh, SARS PLpro yeast, HCV inh)
Cc1nc(NC(=O)c2ccco2)sc1-c1csc(Nc2ccc(Cl)cc2)n1	HCV inh 2.5µM, HCMV inh inconclusive (no result: Marburg entry inh, LASV entry inh)
Cc1cccc(-c2cccc(NC(=O)C3CCCN(C(=O)c4ocnc4C)C3)c2)c1 (stereo unspecified)	Marburg entry inh inconclusive, HCV inh inconclusive, LASV entry inh 3.5µM
CC(C)c1c(C(=O)NCc2ccccn2)cnn1-c1nccc(-c2ccccc2F)n1	none (no result: Marburg entry inh, SARS PLpro yeast, HCV inh, LASV entry inh, HCMV inh)
NC(=O)c1nnsc1Sc1c(C(N)=O)nnn1-c1cccc(N)c1	Marburg entry inh inconclusive, HCV inh inconclusive
COc1ccc(C(=O)NC(=S)Nc2ccccc2N2CCCCC2)cc1[N+](=O)[O-]	Marburg entry inh inconclusive, HCV inh 13µM, LASV entry inh inconclusive, FMDV inh inconclusive
COc1ccccc1-c1ccc(SCc2ccc([N+](=O)[O-])cc2)nn1	Marburg entry inh 10µM, HCV inh inconclusive, LASV entry inh inconclusive, HCMV inh -68
NS(=O)(=O)c1ccc(CCNCc2cc(Br)ccc2OCc2ccccc2)cc1	Marburg entry inh inconclusive, HCV inh 11.2µM, LASV entry inh inconclusive, FMDV inh inconclusive, HCMV inh -66.2
COc1ccc(-n2cc(-c3ccc(OC)c(OC)c3)[nH]c2=S)cc1	HCV inh inconclusive (no result: Marburg entry inh, LASV entry inh)
O=C1CCC(C(=O)N2CCCC(N3CCN(c4cccc(C(F)(F)F)c4)CC3)C2)=NN1 (stereo unspecified)	none (no result: Marburg entry inh, LASV entry inh)
Cc1nn(C)c(C)c1/C=C(/C(=O)C(C)(C)C)n1cncn1	Marburg entry inh inconclusive, LASV entry inh inconclusive, HCMV inh -98.4
COc1ccc(C(=O)Nc2ccc(Nc3ccccc3)cc2)cc1Br	HCV inh 8.9µM, FMDV inh inconclusive (no result: SARS PLpro yeast)
COc1ccc(O)c(CN2CCC3(CCC(CNC(=O)C4CCCO4)O3)CC2)c1 (stereo unspecified)	none (no result: Marburg entry inh, SARS PLpro yeast, HCV inh, LASV entry inh, HCMV inh)
CN(C)CC[C@H](c1ccc(Cl)cc1)c1ccccn1	Marburg entry inh 5.6µM! (no result: SARS PLpro yeast, HCV inh, LASV entry inh, FMDV inh, HCMV inh)
Cc1ccc2c(c1)C(=O)C(=O)N2Cc1ccc(OC(C)C)cc1	Marburg entry inh inconclusive, LASV entry inh inconclusive, HCMV inh -76 (no result: SARS PLpro yeast, HCV inh)
CC(=O)N1CCc2cc(CNS(=O)(=O)c3ccccc3C(F)(F)F)ccc21	HCMV inh -93 (no result: Marburg entry inh, SARS PLpro yeast, HCV inh)
CN(C)CCN(C(=O)c1cccc2ccccc12)c1nc2cc3c(cc2s1)OCO3	Marburg entry inh inconclusive, HCV inh 10µM, HCMV inh -112
O=C(COC(=O)CNC(=O)c1ccco1)NCCN1C(=O)CSC1=O	HCMV inh -62
COc1ccc(C2=Nc3ccccc3NC(c3cccs3)=N2)cc1	Marburg entry inh 20µM (no result: SARS PLpro yeast, HCV inh)
CCCNC(=O)N1CC(=O)N2[C@@H](CO)[C@H](c3ccc(Br)cc3)[C@@H]2C1	none (no result: Marburg entry inh, SARS PLpro yeast, HCV inh, LASV entry inh, FMDV inh)
Clc1cccc(-c2cc3nc4c(c(NCc5ccco5)n3n2)CCCC4)c1	HCV inh 10µM (no result: FMDV inh)
N#C/C(=C\c1ccc(OCc2ccc(F)cc2)cc1)C(=O)Nc1cccc(C(=O)O)c1	HCMV inh -75.3 (no result: Marburg entry inh, LASV entry inh)
CCOC(=O)c1cc(CC)sc1NC(=O)C1CC1	HCV inh 11µM
CC1CN(S(=O)(=O)c2cccc(C(=O)Nc3ccc4c(c3)CCC4)c2)CC(C)O1 (stereo unspecified)	Marburg entry inh 11µM, HCV inh inconclusive, LASV entry inh inconclusive, HCMV inh inconclusive
O=C(C1CCN(c2ncnc3c2nc2n3CCCCC2)CC1)N1CCN(c2ccc(Cl)cc2)CC1	HCMV inh inconclusive (no result: Marburg entry inh, SARS PLpro yeast, HCV inh)
CCSc1ncc(Cl)c(C(=O)Nc2ccc(S(=O)(=O)N3CCC(C)CC3)cc2)n1	Marburg entry inh inconclusive, FMDV inh inconclusive, HCMV inh inconclusive (no result: SARS PLpro yeast, HCV inh)
O=C(Nc1cc(Cl)ccc1-n1cncn1)c1cccc(S(=O)(=O)N2CCOCC2)c1	HCV inh inconclusive (no result: Marburg entry inh, LASV entry inh)
CCc1ccc(Sc2cc(C(=O)NCc3cccc(OC)c3)c3ccccc3n2)cc1	LASV entry inh inconclusive, HCMV inh inconclusive (no result: Marburg entry inh, SARS PLpro yeast, HCV inh)
O=C(NCc1ccccc1)C1Cc2c(-c3cccc(F)c3)ccnc2O1 (stereo unspecified)	HCMV inh -69 (no result: Marburg entry inh, SARS PLpro yeast, HCV inh, LASV entry inh)
Brc1ccc(/C=N/Nc2nc3ccccc3o2)cc1	none (no result: Marburg entry inh, LASV entry inh)
OC(C#Cc1ccccn1)c1cccs1 (stereo unspecified)	Marburg entry inh inconclusive, HCV inh inconclusive, HCMV inh -62
CCSc1ncc(Cl)c(C(=O)Nc2ccc(S(=O)(=O)Nc3ncccn3)cc2)n1	none
O=C(CN1C(=O)COc2ccc(S(=O)(=O)N3CCOCC3)cc21)N1CCN(c2ccc(F)cc2)CC1	none (no result: SARS PLpro yeast, HCV inh)
N#Cc1c2ccc([N+](=O)[O-])cc2[n+]([O-])n1-c1ccccc1	HCV inh 1.6µM, HCMV inh active (no result: Marburg entry inh, LASV entry inh, FMDV inh)
CCOC(=O)c1cc(CC)sc1NC(=O)COC(=O)C1CCC1	HCV inh inconclusive (no result: Marburg entry inh, LASV entry inh)
OC(c1ccccc1)(c1ccc(Cl)cc1)C1CN2CCC1CC2 (stereo unspecified)	Marburg entry inh inconclusive, HCV inh 2.8µM, LASV entry inh 13µM
